The source of these data is PubChem BioAssay (EPA / NIEHS).

The structures appear in SMILES notation. Results filed as inconclusive are left out. Calls of active or inactive are those of the source. Rule for the calls, unless noted: active = hit-call score of the fitted dose curve at least 0.9, where 1 is the maximum; inactive = score below 0.9.

Assay [1] has as its target Paired box protein Pax-6 (Homo sapiens) (UniProt P26367). In words: ATG_Pax6_CIS: Attagene CIS-FACTORIAL HepG2 Assay for human Paired Box 6 (PAX6) (AID 2282956). The note with it: HepG2 CIS-FACTORIAL PAX6 reporter transcription, RNA readout; actives raise or lower the signal. A digest of the protocol: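 Readout: reporter transcript fluorescence after RT-PCR and capillary electrophoresis. Cells: HepG2, transiently transfected with cis-regulated MRTUs. Exposure 24 h. Gain or loss of signal fitted bidirectionally relative to DMSO.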

A short description of assay [2]: ATG_PXRE_CIS: Attagene CIS-FACTORIAL HepG2 Assay for human Pregnane X Receptor Element (PXRE) (AID 2282957). The note with it: HepG2 Attagene CIS-FACTORIAL PXRE reporter, mRNA; actives raise or lower the signal. A digest of the protocol:
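Using HepG2 transfected with multiple reporter transcription units, endogenous factor-driven transcription was scored as reporter mRNA after 24 h exposure.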

The nature of assay [3]: ATG_PPRE_CIS: Attagene CIS-FACTORIAL HepG2 Assay for human Peroxisome Proliferator-activated Response Element (PPRE) (AID 2282958). As to conditions: HepG2 PPRE cis-element reporter, Attagene transcription factor profiling; actives raise or lower the signal. Put shortly:
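Multiplexed reporter transcription units under cis-regulatory promoters were transfected into HepG2 cells to capture endogenous factor activity. A 24 h incubation preceded RNA isolation and fluorescent RT-PCR fragment analysis.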

The nature of assay [4]: ATG_RORE_CIS: Attagene CIS-FACTORIAL HepG2 Assay for human RAR-related Orphan Receptor Element (RORE) (AID 2282959). The note with it: HepG2 Attagene cis-factorial RORE reporter, mRNA; actives raise or lower the signal. Put shortly: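 Fluorescence intensity of reporter-specific cDNA fragments, separated by capillary electrophoresis, gives the signal. Source: HepG2 liver cells transiently transfected with cis-element reporters and exposed 24 h; DMSO-normalized bidirectional fit.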

Assay [5] in a line: ATG_Sox_CIS: Attagene CIS-FACTORIAL HepG2 Assay for human SRY-box transcription factor (SOX) (AID 2282960). The note with it: HepG2 Attagene cis-factorial SOX reporter, mRNA; actives raise or lower the signal. A digest of the protocol:
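After 24 h of chemical treatment, transfected HepG2 reporter cells are lysed for total RNA. Transcript levels come from RT-PCR with labelled primer extension and capillary electrophoresis, analysed bidirectionally versus DMSO.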

Assay [6] addresses Transcription factor Sp1 (Homo sapiens) (UniProt P08047). In words: ATG_Sp1_CIS: Attagene CIS-FACTORIAL HepG2 Assay for human Specificity Protein 1 (Sp1) (AID 2282961). The note with it: HepG2 Sp1 cis-reporter transcription, actives raise or lower the signal. A digest of the protocol: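 Sp1-driven reporter mRNA, read as capillary electrophoresis fluorescence after RT-PCR, in transiently transfected HepG2 cells dosed for 24 h; signal change in either direction relative to DMSO.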

Assay [7] in a line: ATG_SREBP_CIS: Attagene CIS-FACTORIAL HepG2 Assay for human Sterol Regulatory Element Binding (SREBP) (AID 2282962). The note with it: HepG2 Attagene cis-factorial SREBP reporter, mRNA; actives raise or lower the signal. Put shortly:
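Readout: fluorescent reporter-transcript peaks resolved by capillary electrophoresis after RT-PCR. Cells were human HepG2 carrying transfected cis-promoter reporter constructs, dosed for 24 h. Gain or loss of signal was fitted against DMSO controls.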

In assay [8] the target is Signal transducer and activator of transcription 3 (Homo sapiens) (UniProt P40763). In words: ATG_STAT3_CIS: Attagene CIS-FACTORIAL HepG2 Assay for human Signal Transducer and Activator of Transcription 3 (STAT3) (AID 2282963). The note with it: HepG2, Attagene cis-factorial STAT3 reporter transcription; actives raise or lower the signal. Put shortly:
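Readout: fluorescent reporter mRNA fragments resolved by capillary electrophoresis. Setup: HepG2 transfected with MRTUs reporting endogenous transcription-factor activity, dosed 24 h. Gain or loss of signal fitted bidirectionally against DMSO control.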

Assay [9] in a line: ATG_TA_CIS: Attagene CIS-FACTORIAL HepG2 Assay for human TA Basal Promoter (AID 2282964). The note with it: HepG2 Attagene CIS-factorial TA basal promoter reporter; actives raise or lower the signal. A digest of the protocol: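 Steps: transfect HepG2 with MRTUs; dose 24 h; isolate RNA, DNase-treat, reverse-transcribe; PCR and FAM-label reporter cDNA; digest with HpaI 2h at 37 C; run capillary electrophoresis. Activity fitted both directions against DMSO.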

Assay [10] can be described thus: ATG_TCF_b_cat_CIS: Attagene CIS-FACTORIAL HepG2 Assay for human T-Cell-Factor with beta-catenin (TCF/b-cat) (AID 2282965). As to conditions: HepG2 TCF/beta-catenin cis-reporter transcription, actives raise or lower the signal. Put shortly: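 Cells of the HepG2 line carry transiently transfected reporter units whose promoters respond to endogenous factors. Twenty-four hours post-dosing, reporter mRNA induction is measured by fluorescent RT-PCR and capillary electrophoresis, with DMSO as baseline.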

Assay [11] can be described thus: ATG_TAL_CIS: Attagene CIS-FACTORIAL HepG2 Assay for human TAL Basal Promoter (AID 2282966).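 Note: background control endpoint measuring basal TAL promoter reporter mRNA not a specific factor.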 As to conditions: HepG2 Attagene cis-factorial TAL promoter reporter; actives raise or lower the signal. Put shortly:
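After 24 hours of chemical exposure, transfected HepG2 cells yielded RNA that was converted to 6-FAM-labelled, HpaI-digested reporter fragments for capillary electrophoresis. Values derive from bidirectional fitting against DMSO controls.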

A short description of assay [12]: ATG_TGFb_CIS: Attagene CIS-FACTORIAL HepG2 Assay for human Transforming Growth Factor (TGF) (AID 2282967). The note with it: HepG2 Attagene CIS TGFb reporter, mRNA transcription; actives raise or lower the signal. A digest of the protocol:
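Cells were dosed for 24 hours, after which total RNA was reverse-transcribed and reporter sequences amplified, labeled and sized by capillary electrophoresis. Activity was fitted in both directions against DMSO.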

Assay [13] in a line: ATG_VDRE_CIS: Attagene CIS-FACTORIAL HepG2 Assay for human Vitamin D Receptor Element (VDRE) (AID 2282968). The note with it: HepG2 VDRE cis-reporter transcription, actives raise or lower the signal. Put shortly:
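Transient MRTU transfection of HepG2, 24 h compound exposure. Readout: reporter transcripts via RT-PCR and capillary electrophoresis, fluorescence. Bidirectional fit vs DMSO.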

In assay [14] the target is Nuclear receptor subfamily 1 group I member 3 (Homo sapiens) (UniProt Q14994). The assay can be described thus: ATG_CAR_TRANS: Attagene TRANS-FACTORIAL HepG2 Assay for human Constitutive Androstane Receptor (CAR) (AID 2282969; active = hit-call score of the fitted dose curve at least 0.9, where 1 is the maximum;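 note: activators raise reporter mRNA above DMSO so AC50 marks induction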). As to conditions: HepG2 Attagene TRANS-FACTORIAL CAR reporter. A digest of the protocol:
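Transiently transfected HepG2, multiplex TRANS reporters (CAR-Gal4 chimera driving GAL4-UAS reporter). 24 h dosing. Readout: reporter transcript by RT-PCR + capillary electrophoresis, fluorescence intensity; positive direction vs DMSO.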

Assay [15] addresses Steroid hormone receptor ERR1 (Homo sapiens) (UniProt P11474). The assay can be described thus: ATG_ERRa_TRANS: Attagene TRANS-FACTORIAL HepG2 Assay for human Estrogen-Related Receptor alpha (ERRa) (AID 2282971; active = hit-call score of the fitted dose curve at least 0.9, where 1 is the maximum). The note with it: HepG2 Attagene TRANS reporter, ERRa transactivation. A digest of the protocol:
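Reporter transcript induction was quantified by RT-PCR and capillary electrophoresis of FAM-labelled, HpaI-cut products after 24 h treatment of HepG2 cells carrying transiently transfected GAL4-UAS reporter units and an exogenous ERRa-Gal4 fusion; activity scored as increase over DMSO.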

For assay [16], the target named is X-box-binding protein 1 (Homo sapiens) (UniProt P17861). In words: ATG_Xbp1_CIS: Attagene CIS-FACTORIAL HepG2 Assay for human X-box Binding Protein 1 (XBP1) (AID 2282972). The note with it: HepG2 XBP1 cis-element reporter, Attagene multiplex; actives raise or lower the signal. A digest of the protocol: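 Read-out: fluorescent reporter mRNA fragments resolved by capillary electrophoresis after RT-PCR. Human HepG2 liver cells carried transfected cis-promoter reporter units and were exposed to chemicals for 24 hours. Gain or loss of signal fitted relative to DMSO baseline.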

Assay [17] can be described thus: ATG_PBREM_CIS: Attagene CIS-FACTORIAL HepG2 Assay for human Phenobarbital-responsive Enhancer Module (PBREM) (AID 2282955). The note with it: HepG2 PBREM cis-reporter, Attagene multiplexed transcription; actives raise or lower the signal. Put shortly: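 After a 24 h incubation with test chemical, transfected HepG2 cells yield total RNA; reporter-specific RT-PCR products are fluorescently labelled, HpaI-digested and resolved by capillary electrophoresis against ROX size standards.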

Assay [18] is described as follows: ATG_M_19_TRANS: Attagene TRANS-FACTORIAL HepG2 Assay for M19 Transcription Factor (Internal Marker) (AID 2282974; active = hit-call score of the fitted dose curve at least 0.9, where 1 is the maximum). As to conditions: HepG2 Attagene TRANS-FACTORIAL M19 internal marker reporter. Put shortly: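 Measured here: internal-marker reporter transcript from HepG2 cells transfected with MRTUs, harvested at 24 h. cDNA PCR products were 6-FAM labelled by primer extension, cut with HpaI for 2 h at 37 C, and resolved by CE.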

Sequence of Paired box protein Pax-6 (Homo sapiens) (P26367 whole entry, looked up): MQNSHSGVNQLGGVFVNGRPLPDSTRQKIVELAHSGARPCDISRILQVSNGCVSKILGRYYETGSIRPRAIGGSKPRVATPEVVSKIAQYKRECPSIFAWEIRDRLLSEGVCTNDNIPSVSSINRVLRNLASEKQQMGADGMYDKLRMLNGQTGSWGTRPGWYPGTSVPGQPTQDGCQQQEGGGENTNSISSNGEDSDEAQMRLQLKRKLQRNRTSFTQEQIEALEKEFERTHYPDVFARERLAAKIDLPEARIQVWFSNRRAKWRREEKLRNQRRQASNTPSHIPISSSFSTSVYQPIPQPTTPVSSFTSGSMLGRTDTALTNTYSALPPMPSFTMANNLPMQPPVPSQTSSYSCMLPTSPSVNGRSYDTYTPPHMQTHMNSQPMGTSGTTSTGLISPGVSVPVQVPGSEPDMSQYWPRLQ
Sequence of X-box-binding protein 1 (Homo sapiens) (P17861 whole entry, looked up, the tested form may be a part): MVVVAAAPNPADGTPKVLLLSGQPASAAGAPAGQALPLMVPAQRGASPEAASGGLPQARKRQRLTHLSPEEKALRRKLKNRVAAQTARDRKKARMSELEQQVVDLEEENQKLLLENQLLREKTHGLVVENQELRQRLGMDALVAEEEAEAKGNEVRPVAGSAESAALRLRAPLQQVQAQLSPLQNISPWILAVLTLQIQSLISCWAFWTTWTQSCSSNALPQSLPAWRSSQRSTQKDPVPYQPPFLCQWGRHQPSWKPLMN
Sequence of Steroid hormone receptor ERR1 (Homo sapiens) (P11474 whole entry, looked up, the tested form may be a part): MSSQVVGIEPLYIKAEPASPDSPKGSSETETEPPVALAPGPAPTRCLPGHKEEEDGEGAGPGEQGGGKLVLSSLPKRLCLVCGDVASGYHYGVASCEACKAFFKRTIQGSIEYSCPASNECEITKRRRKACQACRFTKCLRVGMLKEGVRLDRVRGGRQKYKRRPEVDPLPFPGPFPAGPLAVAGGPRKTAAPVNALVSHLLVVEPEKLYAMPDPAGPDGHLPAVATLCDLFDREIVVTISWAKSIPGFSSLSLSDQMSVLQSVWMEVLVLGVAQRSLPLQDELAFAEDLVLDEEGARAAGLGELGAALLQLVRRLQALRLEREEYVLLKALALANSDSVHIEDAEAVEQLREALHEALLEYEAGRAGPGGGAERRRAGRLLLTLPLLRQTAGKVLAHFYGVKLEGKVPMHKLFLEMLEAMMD
Sequence of Nuclear receptor subfamily 1 group I member 3 (Homo sapiens) (Q14994 whole entry, looked up, the tested form may be a part): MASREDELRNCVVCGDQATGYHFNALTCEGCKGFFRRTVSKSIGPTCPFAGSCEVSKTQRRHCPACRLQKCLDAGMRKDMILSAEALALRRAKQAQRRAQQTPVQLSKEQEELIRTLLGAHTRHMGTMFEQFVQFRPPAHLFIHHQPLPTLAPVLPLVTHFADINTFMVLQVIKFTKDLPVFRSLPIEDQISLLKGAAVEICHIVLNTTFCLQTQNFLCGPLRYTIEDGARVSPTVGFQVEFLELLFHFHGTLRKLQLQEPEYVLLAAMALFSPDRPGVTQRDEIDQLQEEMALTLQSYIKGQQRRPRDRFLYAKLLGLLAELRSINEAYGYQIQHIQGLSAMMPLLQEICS
Sequence of Transcription factor Sp1 (Homo sapiens) (P08047 whole entry, looked up): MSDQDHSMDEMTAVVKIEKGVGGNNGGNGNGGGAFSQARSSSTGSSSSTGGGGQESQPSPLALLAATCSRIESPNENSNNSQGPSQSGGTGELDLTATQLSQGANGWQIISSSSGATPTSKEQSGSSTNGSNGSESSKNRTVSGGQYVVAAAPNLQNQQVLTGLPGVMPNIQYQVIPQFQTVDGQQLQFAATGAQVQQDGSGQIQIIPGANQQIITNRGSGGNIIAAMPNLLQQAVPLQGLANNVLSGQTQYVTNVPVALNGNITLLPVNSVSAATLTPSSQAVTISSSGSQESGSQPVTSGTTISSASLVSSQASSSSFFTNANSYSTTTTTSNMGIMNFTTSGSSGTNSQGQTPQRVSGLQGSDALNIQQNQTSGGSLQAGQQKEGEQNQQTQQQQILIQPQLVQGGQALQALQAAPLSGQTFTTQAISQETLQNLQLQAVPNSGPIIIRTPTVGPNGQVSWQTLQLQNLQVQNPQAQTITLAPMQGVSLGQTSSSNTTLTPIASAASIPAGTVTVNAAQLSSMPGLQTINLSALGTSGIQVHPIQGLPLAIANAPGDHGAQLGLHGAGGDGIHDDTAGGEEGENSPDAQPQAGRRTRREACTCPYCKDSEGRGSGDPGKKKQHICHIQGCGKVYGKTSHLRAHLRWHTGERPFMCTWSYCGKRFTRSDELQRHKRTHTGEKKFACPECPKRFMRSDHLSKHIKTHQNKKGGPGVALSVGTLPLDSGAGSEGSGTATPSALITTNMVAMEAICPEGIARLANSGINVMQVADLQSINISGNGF
Sequence of Signal transducer and activator of transcription 3 (Homo sapiens) (P40763 whole entry, looked up, the tested form may be a part): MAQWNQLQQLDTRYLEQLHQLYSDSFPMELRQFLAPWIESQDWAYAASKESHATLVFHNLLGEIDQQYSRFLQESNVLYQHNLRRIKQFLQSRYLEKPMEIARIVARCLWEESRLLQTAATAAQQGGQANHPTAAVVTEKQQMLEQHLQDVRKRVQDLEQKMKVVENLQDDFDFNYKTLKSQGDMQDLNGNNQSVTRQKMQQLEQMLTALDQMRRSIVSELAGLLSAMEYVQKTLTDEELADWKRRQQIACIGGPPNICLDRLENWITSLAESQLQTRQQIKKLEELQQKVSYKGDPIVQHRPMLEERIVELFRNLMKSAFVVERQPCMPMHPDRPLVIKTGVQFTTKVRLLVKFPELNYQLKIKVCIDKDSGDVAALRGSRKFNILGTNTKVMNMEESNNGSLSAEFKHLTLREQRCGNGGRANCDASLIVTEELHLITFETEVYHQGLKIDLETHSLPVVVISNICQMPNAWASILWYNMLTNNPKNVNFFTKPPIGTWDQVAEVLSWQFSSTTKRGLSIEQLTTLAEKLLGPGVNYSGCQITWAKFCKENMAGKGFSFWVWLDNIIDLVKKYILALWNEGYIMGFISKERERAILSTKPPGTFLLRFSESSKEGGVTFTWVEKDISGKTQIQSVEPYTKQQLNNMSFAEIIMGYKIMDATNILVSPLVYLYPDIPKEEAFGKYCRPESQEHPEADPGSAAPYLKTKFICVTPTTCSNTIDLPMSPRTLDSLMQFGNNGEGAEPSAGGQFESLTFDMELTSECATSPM

Regarding `COC(=O)NS(=O)(=O)c1ccc(N)cc1`, the call in assay [1], in assay [3], in assay [4], in assay [5], in assay [6] and in assay [7] was inactive. Moreover, the compound was classed as inactive in assay [8], in assay [9], in assay [10], in assay [11], in [12] and in [13]. For the same compound, the compound was called inactive in assay [14], in assay [15] and in assay [16]. In addition, the AC50 in [2] was 19.9 µM (active).
Regarding `CCC(C)n1c(=O)[nH]c(C)c(Br)c1=O` (stereo unspecified), the outcome in assay [17], in assay [1], in assay [4], in assay [5], in [6] and in assay [7] was inactive. Moreover, the outcome in [8], in assay [9], in assay [10], in [11], in [12] and in [13] was inactive. Also, the compound was classed as inactive in assay [14], in assay [15], in [16] and in assay [18]. The AC50 in [2] is 50 µM (active).
For the compound `COC(=O)N(C(=O)N1CO[C@@]2(C(=O)OC)Cc3cc(Cl)ccc3C2=N1)c1ccc(OC(F)(F)F)cc1`, the compound was called inactive in [1], in assay [3], in assay [5], in assay [6], in assay [8] and in assay [9]. In addition, the compound was classed as inactive in assay [10], in assay [11], in assay [12], in assay [15], in [16] and in assay [18]. Moreover, the AC50 in assay [2] is 1.24 µM (active); in assay [4], 13.2 µM (active); in assay [7], 5.39 µM (active); in [13], 2.98 µM (active).
Take `Cc1c(COC(=O)[C@@H]2[C@H](/C=C(\Cl)C(F)(F)F)C2(C)C)cccc1-c1ccccc1`: the compound was called inactive in [1], in [3], in assay [4], in [5], in [6] and in assay [7]. Moreover, the compound was called inactive in assay [8], in [9], in [10], in assay [11], in assay [12] and in assay [14]. For the same compound, the compound was classed as inactive in assay [16] and in [18]. Further, the results for the AC50 in assay [2] and in [13] were 2.31 µM (active) and 12.6 µM (active), respectively.
On to `CCNC(=O)NC(=O)C(C#N)=NOC`, for which the outcome in assay [17], in [1], in [2], in assay [3], in assay [4] and in assay [5] was inactive. The call in assay [6], in [7], in [8], in assay [9], in assay [10] and in assay [11] was inactive. In addition, the call in assay [12], in [13], in assay [14], in assay [15], in assay [16] and in assay [18] was inactive.
`CN=C=S`: the compound was called inactive in [1], in assay [2], in assay [4], in assay [5], in assay [8] and in [9]. The compound was called inactive in assay [10], in assay [11], in assay [12] and in [16]. For the same compound, the AC50 in [3] is 18.3 µM (active); in assay [6], 13.3 µM (active); in [7] it was 13.1 µM (active); in assay [13], 50 µM (active).
For `O=c1n(Cl)c(=O)n(Cl)c(=O)n1Cl`, the compound was classed as inactive in assay [1], in assay [3], in assay [4], in assay [5], in assay [6] and in assay [8]. For the same compound, the compound was classed as inactive in assay [9], in assay [10], in assay [11], in assay [12], in [13] and in [14]. Also, the result in assay [16] and in assay [18] was inactive. The AC50 in assay [2] was 50 µM (active).
`CC(C)NC(=O)N1CC(=O)N(c2cc(Cl)cc(Cl)c2)C1=O`: the compound was classed as inactive in assay [1], in assay [4], in assay [5], in assay [6], in assay [8] and in [9]. Also, the compound was classed as inactive in assay [10], in assay [11], in [12], in assay [15], in [16] and in [18]. In addition, the AC50 in assay [2] was 5.44 µM (active); in assay [3], 23.2 µM (active).
